# Results from PubChem BioAssay AID1645838 (ICCB-Longwood Screening Facility, Harvard Medical School, 2021).
# Several values for one entry are separate records, joined by “and”; a condition that tells them apart may be missing. Equal values may be shown once. Screen size: about 2,000 compounds; about 100 (5%) were called active. This is one part of a sample in which actives are shown more often than they occur. Rule as the data show it: active = z-score above about 2; inactive = the rest.
# Test: supercomplex reporter luminescence per Hoechst cell count – Hoechst nuclei count (AID 1645838);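 also: control cybrid cells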;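 as to z-score: higher means more mitochondrial supercomplex formation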
# Details: Cells, luminescence/Hoechst cell count ratio; for z-score: stronger effect = higher value; for cell count: measured here: cell number, Hoechst nuclei count
# [1] = library stock concentration (final well concentration not given) 80 uM
# [2] = library stock concentration (final well concentration not given) 400 uM
# [3] = library stock concentration (final well concentration not given) 2 mM
# [4] = library stock concentration (final well concentration not given) 46 uM
# [5] = library stock concentration (final well concentration not given) 278 uM
# [6] = library stock concentration (final well concentration not given) 1.67 mM
# [7] = library stock concentration (final well concentration not given) 10 mM
smiles,measurement,setting,value
CN=C(NS(=O)(=O)c1ccc(Cl)cc1)N1CC(c2ccccc2)C(c2ccc(Cl)cc2)=N1 (stereo unspecified),z-score,,0.263 (inactive)
same,cell count,,4560
CCCC(=O)N[C@H]1CCOC1=O,z-score,,-0.00429 (inactive)
same,cell count,,5280
O=C1C(=O)c2cccc3cccc1c23,outcome,library stock 10 mM,inactive; censored for cell count
same,z-score,[1],-0.293 (inactive)
same,z-score,[2],-0.13 (inactive)
same,z-score,[3],0.0237 (inactive)
same,cell count,[1],5390
same,cell count,[2],5120
same,cell count,[3],4940
CCCCC/C=C\C/C=C\C/C=C\C/C=C\CCCC(=O)OCCN,z-score,,-1.23 (inactive)
same,cell count,,5760
COc1nc(C)nc(NC(=O)NS(=O)(=O)c2ccccc2Cl)n1,z-score,[4],0.223 (inactive)
same,z-score,[5],0.421 (inactive)
same,z-score,[6],0.438 (inactive)
same,z-score,[7],0.591 (inactive)
same,cell count,[4],6660
same,cell count,[5],6640
same,cell count,[6],6690
same,cell count,[7],6980
NC(=NCCCC(N)C(=O)O)N[N+](=O)[O-] (stereo unspecified),z-score,[4],-0.276 (inactive)
same,z-score,[5],-0.202 (inactive)
same,z-score,[6],-0.093 (inactive)
same,z-score,[7],-0.00821 (inactive)
same,cell count,[4],5020
same,cell count,[5],4960
same,cell count,[6],5010
same,cell count,[7],4490
O=C(NC(COc1ccc2[nH]c(=O)[nH]c2c1)c1ccccc1)c1cccn(Cc2ccc(F)c(F)c2)c1=O (stereo unspecified),z-score,[1],-0.974 (inactive) and -0.18 (inactive)
same,z-score,[2],-0.76 (inactive) and -0.318 (inactive)
same,z-score,[3],-0.629 (inactive) and -0.22 (inactive)
same,z-score,[7],-0.746 (inactive) and -0.664 (inactive)
same,cell count,[1],5360 and 6280
same,cell count,[2],4530 and 6370
same,cell count,[3],5030 and 6190
same,cell count,[7],4470 and 5840
CCCN(CCCN)N(O)N=O,z-score,,0.0434 (inactive)
same,cell count,,5220
COc1ccc2cc(C(C#N)OC(=O)OCC3OC3c3ccccc3)ccc2c1 (stereo unspecified),z-score,,-0.334 (inactive)
same,cell count,,4870
CCCCCCCCCCCCCCCCOC[C@@H](O)COP(=O)([O-])OCC[N+](C)(C)C,z-score,,-1.65 (inactive)
same,cell count,,5770
CCCC[C@@H](C)C(OC(=O)C[C@@H](CC(=O)O)C(=O)O)C(C[C@@H](C)C[C@H](O)CCCC[C@@H](O)C[C@H](O)[C@H](C)N)OC(=O)C[C@@H](CC(=O)O)C(=O)O (stereo partly specified),z-score,,-0.0113 (inactive)
same,cell count,,5860
NCCc1c(Cl)cccc1Cl,z-score,[1],0.124 (inactive)
same,z-score,[2],0.256 (inactive)
same,z-score,[3],0.163 (inactive)
same,z-score,[7],-0.533 (inactive)
same,cell count,[1],5290
same,cell count,[2],5420
same,cell count,[3],5540
same,cell count,[7],5250
CCCCCCCCCCCCCCCC(=O)OC[C@H](COP(=O)([O-])OCC[N+](C)(C)C)OC(=O)CCCC=O,z-score,,0.248 (inactive)
same,cell count,,4750
Cc1nc(-c2ccc(-c3ccc(C(=O)N4CCc5cc6c(cc54)C4(CCN(C)CC4)CO6)cc3)c(C)c2)no1,z-score,[1],-0.255 (inactive)
same,z-score,[2],0.0819 (inactive)
same,z-score,[3],-0.0801 (inactive)
same,z-score,[7],3.86 (active)
same,cell count,[1],5300
same,cell count,[2],5160
same,cell count,[3],5100
same,cell count,[7],1770
CC1CNCCc2ccc(Cl)cc21 (stereo unspecified),z-score,[1],-0.315 (inactive)
same,z-score,[2],-0.24 (inactive)
same,z-score,[3],-0.135 (inactive)
same,z-score,[7],-0.0867 (inactive)
same,cell count,[1],6030
same,cell count,[2],5570
same,cell count,[3],5830
same,cell count,[7],5720
